High-throughput results deposited in PubChem by several laboratories.
Compounds with a hit are over-represented: about 5.6% of the library has one in this group of screens.
M18AAP inhibitor = PfM18AAP enzyme inhibition; AID 1822; 1.2% of 290,000 active; inhibition, % at 7.35 µM; recombinant PfM18AAP, H-Glu-NHMec fluorogenic cleavage;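 active means inhibition above the campaign mean inhibition over all tested compounds plus 3 SD, cut at about 28% in these data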;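 further: 0% = plate median of test compound wells and 100% = 2 mM ZnCl2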
ALR H2O2 inh = human ALR oxidase inhibition via reduced H2O2; AID 485317; P55789; inhibition, % (concentration not given with the values); 3.8% of 290,000 active; purified ALR, DTT oxidation, H2O2 HRP-luminol luminescence;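 active means mean replicate inhibition above about 79%, with every replicate also reaching it, limit read from the data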
Target sequence (P55789 whole entry, looked up): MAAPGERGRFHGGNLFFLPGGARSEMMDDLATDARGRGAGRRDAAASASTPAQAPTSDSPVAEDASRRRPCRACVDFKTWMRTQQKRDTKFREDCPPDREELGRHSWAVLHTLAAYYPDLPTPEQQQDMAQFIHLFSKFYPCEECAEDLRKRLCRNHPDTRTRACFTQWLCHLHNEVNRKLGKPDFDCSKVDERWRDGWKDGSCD
PfG6PD inh = PfG6PD (Plasmodium falciparum) enzyme inhibition; PfGluPho enzyme, NADPH resazurin-diaphorase fluorescence; 0.78% of 350,000 active; AID 504690; inhibition, % at 20 µM;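 active means inhibition reaching at least a set limit at 20 µM in the primary screen, cut at about 59% in these data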;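 further: 0% = DMSO wells with substrate and 100% = DMSO wells lacking glucose-6-phosphate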
PHOSPHO1 inh = inhibitors of human PHOSPHO1 phosphatase; recombinant PHOSPHO1, absorbance phosphatase assay; inhibition, % at 13.3 µM; 1.1% of 290,000 active; AID 1565; in the data active means inhibition above about 60%
Target sequence (Q8TCT1 whole entry, looked up): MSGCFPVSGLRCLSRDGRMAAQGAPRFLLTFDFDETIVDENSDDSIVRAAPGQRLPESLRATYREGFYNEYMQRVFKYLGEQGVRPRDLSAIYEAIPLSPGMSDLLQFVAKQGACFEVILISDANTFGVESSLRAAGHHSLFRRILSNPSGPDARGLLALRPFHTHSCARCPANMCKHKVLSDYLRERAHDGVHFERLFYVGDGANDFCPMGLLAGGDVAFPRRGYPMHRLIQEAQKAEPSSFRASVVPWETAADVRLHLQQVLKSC
Cardio protect = protects H9c2 cardiomyocytes from peroxide injury; H2O2 injury protection, ATPLite, 2 h; protection from H2O2 cell death, % at 20 µM; 0.63% of 360,000 active; AID 588492;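 active means compounds giving at least 50% protection of heart cells from peroxide-induced death in the single-dose screen, raw or plate-pattern-corrected value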;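 further: 0% = DMSO wells with peroxide and 100% = DMSO wells without peroxide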
The depositor's hits bear a star.

COc1cccc(-c2nc(SCC(=O)Nc3nc(-c4ccccc4)c(C)s3)[nH]c(=O)c2C#N)c1 was read as M18AAP inhibitor 7, ALR H2O2 inh 99*, PfG6PD inh -56, PHOSPHO1 inh -6 and Cardio protect 18.
COC(=O)c1ccc(C(=O)OC)c(NC(=O)CSc2cccc[n+]2[O-])c1 was read as M18AAP inhibitor 12, ALR H2O2 inh -6, PfG6PD inh 32, PHOSPHO1 inh 87* and Cardio protect 6.
`O=C(Cn1nnc(-c2ccccc2F)n1)OCC(=O)c1ccccc1` gave M18AAP inhibitor 5, ALR H2O2 inh 93*, PfG6PD inh -9, PHOSPHO1 inh 28 and Cardio protect 2.
Screening CCCCC(CCCC)=N/N=C/c1c(O)n(CC)c2cc(C3=NNC(=O)CC3)ccc12 returned M18AAP inhibitor 0, ALR H2O2 inh 13, PfG6PD inh 12, PHOSPHO1 inh 3 and Cardio protect 19.
CCOc1ccc(NC(=O)CN(C)C(=O)Cc2c[nH]c3ccccc23)cc1OCC was read as ALR H2O2 inh -11, PfG6PD inh 4 and Cardio protect 2.
Cc1c(N)cccc1N was read as ALR H2O2 inh 86*, PfG6PD inh 17 and Cardio protect 4.
Screening CS(=O)(=O)c1sc2nc(-c3cccs3)cc(-c3ccccc3)c2c1N returned M18AAP inhibitor 8, ALR H2O2 inh 3, PfG6PD inh 56, PHOSPHO1 inh 11 and Cardio protect 16.
CC(=O)Nc1cccc(NC(=O)CSc2nn3c(=O)c(C)nnc3s2)c1 was read as ALR H2O2 inh 98*, PfG6PD inh 7, PHOSPHO1 inh 27 and Cardio protect 0.
For O=C(COC(=O)c1ccc2c(c1)C(=O)N(Cc1ccco1)C2=O)NCC(F)(F)F the results were M18AAP inhibitor -8, ALR H2O2 inh 3, PfG6PD inh -6, PHOSPHO1 inh 12 and Cardio protect 7.
For O=C(CCCN1C(=O)NC2(CCCC2)C1=O)Nc1ccc(Cl)c(S(=O)(=O)N2CCOCC2)c1 the results were PfG6PD inh 1 and Cardio protect 9.
O=C(Nc1ccnn1C1CCN(Cc2cc3ccccc3[nH]2)CC1)C1CCOC1 (stereo unspecified) was read as M18AAP inhibitor 11, ALR H2O2 inh -7, PHOSPHO1 inh 8 and Cardio protect -8.
Screening O=C(COC(=O)c1ccc([N+](=O)[O-])o1)Nc1ncc(Cl)cc1Cl returned ALR H2O2 inh -32, PfG6PD inh 21 and Cardio protect 23.
`COc1ccccc1N1CCN(S(=O)(=O)c2cc(Br)cnc2N)CC1` gave M18AAP inhibitor 0, ALR H2O2 inh 4, PfG6PD inh -1, PHOSPHO1 inh 64* and Cardio protect 4.
`S=C(NCCCc1ccccc1)Nc1ccccc1` gave M18AAP inhibitor 3, ALR H2O2 inh 19, PfG6PD inh -3, PHOSPHO1 inh 13 and Cardio protect 4.
`O=C(Nc1ccccc1N1CCN(C(=O)c2ccc(Cl)cc2)CC1)c1cccnc1` gave M18AAP inhibitor -12, ALR H2O2 inh -14, PfG6PD inh -7, PHOSPHO1 inh -34 and Cardio protect 4.
Screening COc1ccc(/C=C/C(=O)Nc2ccccc2C(F)(F)F)cc1OC returned M18AAP inhibitor 1, ALR H2O2 inh -4, PfG6PD inh -3, PHOSPHO1 inh 11 and Cardio protect 8.
Screening O=C(c1cnn(C(=O)COc2ccc(Cl)cc2)c1)c1ccccc1O returned M18AAP inhibitor 30*, ALR H2O2 inh 15, PfG6PD inh -10, PHOSPHO1 inh 0 and Cardio protect 8.
Cc1ccc(CCNC(=O)CS(=O)Cc2nc(-c3ccccc3Cl)oc2C)cc1 (stereo unspecified) was read as M18AAP inhibitor -10, ALR H2O2 inh 99*, PfG6PD inh -7, PHOSPHO1 inh 15 and Cardio protect 1.
CCCc1cc(=O)oc2cc(OCC(=O)NCCCn3ccnc3)c(Cl)cc12 was read as M18AAP inhibitor -2, ALR H2O2 inh -4, PfG6PD inh 8, PHOSPHO1 inh 7 and Cardio protect 0.
`CCOC(=O)N1CCN(c2ccccc2O)CC1` gave M18AAP inhibitor 26, ALR H2O2 inh 99*, PfG6PD inh 12, PHOSPHO1 inh -12 and Cardio protect 6.
For O=C1CN(C(=O)COC(=O)c2ccc(Cl)c(S(=O)(=O)N3CCCCC3)c2)c2ccccc2N1 the results were PfG6PD inh 7 and Cardio protect 0.
For Cc1cccnc1C1=NOC(Cc2ccccc2)C(=O)N1Cc1ccccc1F (stereo unspecified) the results were Cardio protect -4.
COc1ccc(C(O)Cn2cc([N+](=O)[O-])nc2C)cc1 (stereo unspecified) was read as M18AAP inhibitor -6, ALR H2O2 inh -16, PfG6PD inh 1, PHOSPHO1 inh 37 and Cardio protect 5.
For COc1ccc(-c2nn3c(COc4ccccc4)nnc3s2)cc1OC the results were M18AAP inhibitor -8, ALR H2O2 inh -1, PfG6PD inh -5, PHOSPHO1 inh 41 and Cardio protect 14.
`COc1ccc(-c2nn(-c3ccccc3)cc2/C=C/C(=O)N2CCN(c3ccccn3)CC2)cc1` gave M18AAP inhibitor -3, ALR H2O2 inh -22, PfG6PD inh 8, PHOSPHO1 inh -24 and Cardio protect 68*.
For C=CCNC(=S)NNC(=O)c1ccc(OCC(C)C)cc1 the results were M18AAP inhibitor 12, ALR H2O2 inh 18, PfG6PD inh -22, PHOSPHO1 inh 60* and Cardio protect -3.
`COc1ccc(OC)c(S(=O)(=O)N2CCN(c3ccccc3OC)CC2)c1` gave M18AAP inhibitor -3, ALR H2O2 inh 51, PfG6PD inh -16, PHOSPHO1 inh 30 and Cardio protect 10.
CC(C)OC(=O)Cc1nc2sc(-c3ccccc3)cc2c(=O)[nH]1 was read as M18AAP inhibitor 1, ALR H2O2 inh -18, PfG6PD inh -8, PHOSPHO1 inh -11 and Cardio protect -10.
For Cc1c(NC(C)c2ccccc2O)c(=O)n(-c2ccccc2)n1C (stereo unspecified) the results were M18AAP inhibitor -19, ALR H2O2 inh 54, PfG6PD inh 7, PHOSPHO1 inh 13 and Cardio protect 3.
CCN(CC)c1ccc(/C=N/N2CCN(c3ccccc3OC)CC2)cc1 was read as M18AAP inhibitor -3, ALR H2O2 inh 99*, PfG6PD inh 10, PHOSPHO1 inh 19 and Cardio protect -3.
`N#C/C(=C\c1cccc([N+](=O)[O-])c1)C(=O)Nc1cccnc1` gave M18AAP inhibitor 3, ALR H2O2 inh 97*, PfG6PD inh 1, PHOSPHO1 inh -5 and Cardio protect 6.
CC(=O)c1cc(C#N)c(SCc2ccncc2)nc1C was read as M18AAP inhibitor 12, ALR H2O2 inh 61, PfG6PD inh 11, PHOSPHO1 inh 69* and Cardio protect 11.
`COc1ccc(S(=O)(=O)Nc2nnc(Cc3ccc(OC)c(OC)c3)s2)cc1` gave M18AAP inhibitor -4, ALR H2O2 inh 98*, PfG6PD inh 10, PHOSPHO1 inh 17 and Cardio protect 22.
For NC(=S)NNc1cccc(Cl)c1 the results were M18AAP inhibitor 20, ALR H2O2 inh 98*, PfG6PD inh 59, PHOSPHO1 inh 39 and Cardio protect 1.
